From PubChem BioAssay (EPA / NIEHS)
The source made the active and inactive calls. How the source made its calls: active means hit-call score of the fitted dose curve at least 0.9, where 1 is the maximum; inactive means score below 0.9.

Assays:
[1] = read-out: TIMP metallopeptidase inhibitor 2 (TIMP2), TIMP2 (gene 7077); experiment: BSK_KF3CT_TIMP2: BioMAP Diversity Plus: KF3CT Assay for TIMP metallopeptidase inhibitor 2 (TIMP2) Biomarker Activity (AID 2283071); settings: primary human keratinocytes with fibroblasts; actives raise or lower the signal
Method in brief: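 Cells: human keratinocytes co-cultured with foreskin fibroblasts. Treat with chemical, 24 h. Measure TIMP-2 by ELISA; fit curves bidirectionally vs DMSO baseline.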

[2] = read-out: Transforming growth factor beta 1 (TGFb1), TGFB1 (gene 7040); experiment: BSK_KF3CT_TGFb1: BioMAP Diversity Plus: KF3CT Assay for Transforming growth factor beta 1 (TGFb1) Biomarker Activity (AID 2283072); settings: primary human keratinocytes with fibroblasts; actives raise or lower the signal
Method in brief: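 Primary human skin cells (keratinocytes, foreskin fibroblasts) were co-cultured, exposed to test chemical and sampled at 24 h. TGF-b1 levels were measured by ELISA and fitted bidirectionally relative to DMSO.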

[3] = read-out: C-C motif chemokine 2 (Homo sapiens) (UniProt P13500); experiment: BSK_KF3CT_MCP1: BioMAP Diversity Plus: KF3CT Assay for Monocyte Chemoattractant Protein 1 (MCP1/CCL2) Biomarker Activity (AID 2283073); settings: primary human keratinocytes with fibroblasts; actives raise or lower the signal
Method in brief: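 Human keratinocyte–foreskin fibroblast co-culture; MCP-1 measured by ELISA 24 h after dosing. Bidirectional fit vs DMSO; cytotoxicity tracked by SRB total protein in parallel cultures.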

[4] = read-out: CD40, CD40 (gene 958); experiment: BSK_LPS_CD40: BioMAP Diversity Plus: LPS Assay for CD40 Biomarker Activity (AID 2283076); settings: primary human HUVEC with PBMC; actives raise or lower the signal
Method in brief: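 HUVEC plus PBMC co-culture stimulated with LPS; CD40 quantified by ELISA 24 h after compound dosing. Fitting was bidirectional relative to DMSO. SRB staining of parallel cultures flagged overt cytotoxicity.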

[5] = read-out: E-selectin (Homo sapiens) (UniProt P16581); experiment: BSK_LPS_Eselectin: BioMAP Diversity Plus: LPS Assay for Eselectin Biomarker Activity (AID 2283077); settings: primary human HUVEC with PBMC; actives raise or lower the signal
Method in brief: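 Human umbilical vein endothelial cells co-cultured with PBMC under LPS stimulation; cell-surface E-selectin measured by ELISA 24 h after dosing. Change in either direction versus DMSO, with SRB total-protein staining in parallel cultures for cytotoxicity.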

[6] = read-out: Interleukin-8 (IL8), CXCL8 (gene 3576); experiment: BSK_LPS_IL8: BioMAP Diversity Plus: LPS Assay for Interleukin-8 (IL8) Biomarker Activity (AID 2283078); settings: primary human HUVEC with PBMC; actives raise or lower the signal
Method in brief: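 Human umbilical vein endothelial cells co-cultured with PBMC, LPS-stimulated, exposed to compound for 24 h. IL-8 quantified by ELISA; fitted in both directions against DMSO, with SRB total-protein staining of parallel cultures for cytotoxicity.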

[7] = BSK_LPS_SRB: Viability Assessment in the BioMAP Diversity Plus: LPS Assay (AID 2283079); settings: primary human HUVEC with PBMC;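 further: total protein by sulforhodamine B absorbance as a cytotoxicity measure; measured one day after compound addition; fitted in both directions against DMSO so loss or gain of signal counts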
Method in brief: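 Co-culture of human umbilical vein endothelial cells and PBMC, read 24 h after dosing. Total protein by 0.1% SRB staining after 10% TCA fixation, absorbance at 560 nm; bidirectional fit against DMSO.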

[8] = read-out: Monocyte Chemoattractant Protein-1 (MCP1), CCL2 (gene 6347); experiment: BSK_LPS_MCP1: BioMAP Diversity Plus: LPS Assay for Monocyte Chemoattractant Protein-1 (MCP1) Biomarker Activity (AID 2283081); settings: primary human HUVEC with PBMC; actives raise or lower the signal;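 on AC50: secreted MCP-1 protein quantified by ELISA in culture supernatant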
Method in brief: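 Human umbilical vein endothelial cells co-cultured with PBMC, LPS-stimulated; secreted MCP-1 measured by ELISA 24 h after compound addition. Bidirectional curve fitting against DMSO baseline; SRB total-protein staining in parallel cultures for cytotoxicity.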

[9] = BSK_LPS_PGE2: BioMAP Diversity Plus: LPS Assay for Prostaglandin E2 (PGE2) Biomarker Activity (AID 2283082); settings: primary human HUVEC with PBMC; actives raise or lower the signal;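 on AC50: secreted prostaglandin E2 measured by ELISA in LPS-stimulated co-culture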
Method in brief: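 LPS-activated HUVEC/PBMC co-culture; cmpd dosed, 24 h; PGE2 by ELISA; bidirectional fit vs DMSO; SRB (0.1%, TCA-fixed, 560 nm) in parallel plates for overt cytotox.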

[10] = read-out: Macrophage colony-stimulating factor (MCSF), CSF1 (gene 1435); experiment: BSK_LPS_MCSF: BioMAP Diversity Plus: LPS Assay for Macrophage colony-stimulating factor (MCSF) Biomarker Activity (AID 2283083); settings: primary human HUVEC with PBMC; actives raise or lower the signal
Method in brief: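 HUVEC–PBMC co-culture, M-CSF measured by ELISA 24 h after chemical dosing. Fitted in both directions relative to DMSO as negative control; overt cytotoxicity assessed by SRB total-protein staining in parallel cultures.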

[11] = read-out: Tissue Factor, F3 (gene 2152); experiment: BSK_LPS_TissueFactor: BioMAP Diversity Plus: LPS Assay for Tissue Factor Biomarker Activity (AID 2283084); settings: primary human HUVEC with PBMC; actives raise or lower the signal
Method in brief: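 Human umbilical vein endothelial cells co-cultured with PBMC were dosed with compound. Cell-surface CD142 was measured by ELISA 24 h later. Activity was fitted bidirectionally against DMSO, with SRB total-protein staining in parallel cultures for cytotoxicity.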

[12] = read-out: Tumor necrosis factor (Homo sapiens) (UniProt P01375); experiment: BSK_LPS_TNFa: BioMAP Diversity Plus: LPS Assay for Tumour Necrosis Factor alpha (TNFa) Biomarker Activity (AID 2283085); settings: primary human HUVEC with PBMC; actives raise or lower the signal
Method in brief: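 Read-out is ELISA of TNFa in primary human endothelial cell–PBMC co-cultures at 24 h after compound. Activity in either direction was fitted against DMSO.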

[13] = read-out: Vascular cell adhesion molecule 1 (VCAM1), VCAM1 (gene 7412); experiment: BSK_LPS_VCAM1: BioMAP Diversity Plus: LPS Assay for Vascular cell adhesion molecule 1 (VCAM1) Biomarker Activity (AID 2283086); settings: primary human HUVEC with PBMC; actives raise or lower the signal
Method in brief: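 HUVEC + PBMC co-culture, LPS system; compound 24 h; VCAM-1 by ELISA; bidirectional fit vs DMSO control; parallel SRB (0.1%, TCA-fixed, 560 nm) for cytotoxicity.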

[14] = read-out: CD38, CD38 (gene 952); experiment: BSK_SAg_CD38: BioMAP Diversity Plus: SAg Assay for CD38 Biomarker Activity (AID 2283087); settings: primary human HUVEC with PBMC; actives raise or lower the signal
Method in brief: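 Human HUVEC plus PBMC co-culture stimulated with superantigen; CD38 measured by ELISA 24 h after chemical dosing. Fluorescence read-out, bidirectional fit against DMSO; cytotoxicity tracked in parallel by SRB and Alamar Blue.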

[15] = read-out: CD40, CD40 (gene 958); experiment: BSK_SAg_CD40: BioMAP Diversity Plus: SAg Assay for CD40 Biomarker Activity (AID 2283088); settings: primary human HUVEC with PBMC; actives raise or lower the signal
Method in brief: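 HUVEC plus PBMC co-culture, superantigen-activated, with CD40 read by ELISA 24 h after dosing. Curves fitted in both directions against DMSO. Overt cytotoxicity checked by parallel SRB total-protein staining.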

[16] = read-out: CD69, CD69 (gene 969); experiment: BSK_SAg_CD69: BioMAP Diversity Plus: SAg Assay for CD69 Biomarker Activity (AID 2283089); settings: primary human HUVEC with PBMC; actives raise or lower the signal;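 on AC50: cell surface CD69 protein quantified by ELISA with fluorescence detection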
Method in brief: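 ELISA, fluorescence read-out: CD69 on human umbilical vein endothelial cell + PBMC co-culture, 24 h post-dosing. Gain or loss of signal fitted bidirectionally against DMSO baseline.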

[17] = read-out: Monocyte Chemoattractant Protein-1 (MCP1), CCL2 (gene 6347); experiment: BSK_SAg_MCP1: BioMAP Diversity Plus: SAg Assay for Monocyte Chemoattractant Protein-1 (MCP1) Biomarker Activity (AID 2283090); settings: primary human HUVEC with PBMC; actives raise or lower the signal
Method in brief: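 MCP-1 levels in the endothelial–PBMC SAg co-culture were quantified by ELISA at 24 h post-dosing; both increases and decreases versus DMSO scored. Cytotoxicity monitored by SRB total protein in parallel cultures.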

[18] = read-out: urokinase plasminogen activator (uPA), PLAU (gene 5328); experiment: BSK_KF3CT_uPA: BioMAP Diversity Plus: KF3CT Assay for urokinase plasminogen activator (uPA) Biomarker Activity (AID 2283075); settings: primary human keratinocytes with fibroblasts; actives raise or lower the signal
Method in brief: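 Primary human keratinocyte/foreskin fibroblast co-culture exposed to chemical; uPA measured by ELISA at 24 h. Bidirectional fit versus DMSO, with parallel SRB total-protein staining for cytotoxicity.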

[19] = read-out: Interleukin-1 alpha (IL1a), IL1A (gene 3552); experiment: BSK_LPS_IL1a: BioMAP Diversity Plus: LPS Assay for Interleukin-1 alpha (IL1a) Biomarker Activity (AID 2283080); settings: primary human HUVEC with PBMC; actives raise or lower the signal
Method in brief: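 Human umbilical vein endothelial cells co-cultured with PBMC and stimulated with LPS; IL-1a measured by ELISA 24 h after dosing. Bidirectional fitting against DMSO; cytotoxicity checked by SRB staining in parallel cultures.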

[20] = read-out: Matrix Metallopeptidase 9 (MMP9), MMP9 (gene 4318); experiment: BSK_KF3CT_MMP9: BioMAP Diversity Plus: KF3CT Assay for Matrix Metallopeptidase 9 (MMP9) Biomarker Activity (AID 2283074); settings: primary human keratinocytes with fibroblasts; actives raise or lower the signal
Method in brief: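 Human keratinocyte and foreskin fibroblast co-culture exposed to chemicals for 24 h; MMP9 biomarker measured by ELISA, bidirectional fitting relative to DMSO; cytotoxicity tracked by SRB total protein staining in parallel cultures.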

Measured: AC50

E-selectin (Homo sapiens), sequence (P16581 whole entry, looked up): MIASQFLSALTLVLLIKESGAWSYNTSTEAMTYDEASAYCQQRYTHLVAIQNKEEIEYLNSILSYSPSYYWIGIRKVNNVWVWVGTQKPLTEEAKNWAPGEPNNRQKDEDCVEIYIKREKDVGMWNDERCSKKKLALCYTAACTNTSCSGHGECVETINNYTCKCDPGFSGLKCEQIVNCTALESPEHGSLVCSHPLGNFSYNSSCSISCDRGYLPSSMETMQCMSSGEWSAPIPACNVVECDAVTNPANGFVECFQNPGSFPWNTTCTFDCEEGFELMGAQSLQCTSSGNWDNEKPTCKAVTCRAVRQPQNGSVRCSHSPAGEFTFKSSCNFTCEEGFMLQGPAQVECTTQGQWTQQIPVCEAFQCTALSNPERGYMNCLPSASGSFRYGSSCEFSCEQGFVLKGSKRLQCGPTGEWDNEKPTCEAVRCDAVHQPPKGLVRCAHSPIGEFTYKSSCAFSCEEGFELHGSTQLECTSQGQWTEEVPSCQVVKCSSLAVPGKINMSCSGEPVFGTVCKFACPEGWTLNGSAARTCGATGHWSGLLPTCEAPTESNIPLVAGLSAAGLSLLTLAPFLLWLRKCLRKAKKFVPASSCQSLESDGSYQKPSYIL
Tumor necrosis factor (Homo sapiens), sequence (P01375 whole entry, looked up): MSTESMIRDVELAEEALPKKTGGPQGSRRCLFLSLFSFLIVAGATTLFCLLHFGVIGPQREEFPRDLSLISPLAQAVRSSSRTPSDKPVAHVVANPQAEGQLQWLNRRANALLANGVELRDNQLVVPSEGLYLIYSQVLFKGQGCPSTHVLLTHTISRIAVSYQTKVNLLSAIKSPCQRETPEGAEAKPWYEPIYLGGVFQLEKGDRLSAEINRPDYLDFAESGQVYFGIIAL

CC[C@@H]1C[C@H](N(Cc2cc(C(F)(F)F)cc(C(F)(F)F)c2)C(C)=O)c2cc(C(F)(F)F)ccc2N1C(=O)OC(C)C
not listed: [17] | [18] | [19] | [20]
inactive: all other assays above

Cc1c2ccccc2c(C)c2c1ccc1ccccc12
active: [4] 15.3 µM | [7] 24.8 µM | [8] 25.3 µM | [10] 20 µM | [13] 24.1 µM | [14] 28.6 µM | [15] 22.3 µM | [16] 20 µM
not listed: [18] | [19] | [20]
inactive: all other assays above

COc1cc(C(=O)NC2CCN(C)CC2)ccc1Nc1ncc2c(n1)N(C1CCCC1)CC(F)(F)C(=O)N2C
active: [1] 28.9 µM | [2] 29.8 µM | [3] 5.37 µM | [18] 27.1 µM | [4] 10.1 µM | [5] 22.6 µM | [6] 18.6 µM | [7] 8.37 µM | [8] 11.7 µM | [9] 5.48 µM | [10] 14 µM | [12] 15.1 µM | [13] 11.2 µM | [14] 11.6 µM | [15] 16.6 µM | [16] 10.8 µM

Clc1cc(Cl)c2c(c1)N=C1CCCCCN1C2
not listed: [11] | [18] | [20]
inactive: all other assays above

OCCO
not listed: [3] | [18]
inactive: all other assays above

CCCCCCCCCCCC[N+](C)(C)C
inactive: [9]
active: [1] 27.8 µM | [2] 26.6 µM | [3] 29.7 µM | [18] 34 µM | [4] 16.9 µM | [5] 20.3 µM | [6] 20 µM | [7] 25.7 µM | [19] 16.6 µM | [8] 25.5 µM | [10] 26 µM | [11] 32.4 µM | [12] 31.7 µM | [13] 25.7 µM | [14] 17.4 µM | [16] 18.1 µM

O=C=NCCCCCCN=C=O
not listed: [1] | [11] | [18] | [20]
inactive: all other assays above

CCN(CC)C(=O)c1cc(S(=O)(=O)Cc2ccccc2)c(N2CCC(c3ccccc3)CC2)cc1N(CC)CCN(C)C
active: [4] 8.94 µM | [5] 27.6 µM | [6] 18.7 µM | [7] 10.5 µM | [8] 19.5 µM | [10] 11.8 µM | [11] 33.5 µM | [12] 12.4 µM | [13] 11.5 µM | [14] 9.58 µM | [15] 10.4 µM | [16] 9.82 µM
inactive: [1] | [2] | [3] | [9]

Cc1cc2c(cc1C(F)(F)F)N(C(=O)Nc1ccc(Oc3cccnc3C)nc1)CC2
active: [1] 23.8 µM | [2] 23.6 µM | [4] 12.1 µM | [6] 2.7 µM | [10] 26.8 µM | [13] 14.4 µM | [14] 7.33 µM | [15] 18.4 µM
not listed: [11] | [18] | [19] | [20]
inactive: all other assays above

O=C(OCCCCCCOC(=O)c1ccccc1)c1ccccc1
active: [9] 32.4 µM | [12] 4.86 µM
not listed: [20]
inactive: all other assays above

CC1(C)NC(=O)N(c2ccc([N+](=O)[O-])c(C(F)(F)F)c2)C1=O
not listed: [4] | [11] | [17] | [18] | [20]
inactive: all other assays above

CCCCCCCCCC(=O)O
not listed: [19] | [20]
inactive: all other assays above

Cc1ccc2oc(CN(Cc3ccccc3)C(=O)Nc3c(F)cc(F)cc3F)c(-c3ccc(Cl)cc3)c2c1
active: [1] 26.4 µM
not listed: [11] | [17] | [19] | [20]
inactive: all other assays above

C[C@]12CC[C@@H]3c4ccc(O)cc4CC[C@H]3[C@@H]1CC[C@H]2O
active: [7] 9.95 µM | [8] 14.1 µM | [10] 8.61 µM
not listed: [11] | [13] | [17] | [18] | [20]
inactive: all other assays above
